Experimental findings from PubChem BioAssay (NCI) are described below.

About 83,000 compounds went through this panel and 20% of them were active in at least one assay; those are over-represented in the sample as a whole.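 Note: values are percent growth. 100 is the growth of untreated cells, values between 100 and 0 indicate rising inhibition; between -100 and 0 indicates cell death.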 Values without a mark were called inactive. Active and inactive are the calls of the source. The calls were made as follows: active = growth percent below 10; inactive = the rest.

Among the test systems are NCI-H23 lung; NCI-H226 lung; NCI-H322M lung; HOP-62 NSCLC; NCI-H460 lung; HOP-92 NSCLC; NCI-H522 lung; A549/ATCC NSCLC; 786-0 renal; COLO 205 colon; DU-145 prostate; K-562 leukemia; MALME-3M melanoma; MDA-MB-231 breast; RXF 393 renal; SF-268 CNS; SF-295 CNS; SF-539 CNS; UACC-257 melanoma; M14 melanoma.
Common to all, as to assay: NCI-60 one-dose screen, 48 h (100 = growth as untreated, 0 = no growth, -100 = all killed)
What all share (conditions): 10 µM unless noted

Take `Nc1ccc(F)cc1F`: the growth with NCI-H23 lung was 103%; with NCI-H226 lung it was 94.8%; in the experiment on NCI-H322M lung, 97.4%; in the experiment on HOP-62 NSCLC it was 109%; with NCI-H460 lung it was 105%; with HOP-92 NSCLC, 77.4%. Further, the growth is 102% with NCI-H522 lung; 105% in the experiment on A549/ATCC NSCLC; 98.6% in the experiment with 786-0 renal; 110% with COLO 205 colon; 110% in the experiment with DU-145 prostate; 107% with K-562 leukemia. In addition, the growth is 111% in the experiment with MALME-3M melanoma; 93.7% with MDA-MB-231 breast; 92.2% in the experiment with RXF 393 renal; 109% with SF-268 CNS; 104% in the experiment with SF-295 CNS; 94.3% with SF-539 CNS. Also, the growth was 111% in the experiment on UACC-257 melanoma and 101% in the experiment on M14 melanoma.

Regarding `Clc1cccc(Cl)c1CSc1nc2ccccc2n2cccc12`, the growth is 90.6% in the experiment on NCI-H23 lung; 99.1% with NCI-H226 lung; 71.8% in the experiment with NCI-H322M lung; 101% with HOP-62 NSCLC; 105% in the experiment with NCI-H460 lung; 94% in the experiment on HOP-92 NSCLC. Moreover, the growth in the experiment on NCI-H522 lung was 68.3%; in the experiment with A549/ATCC NSCLC, 95.4%; with 786-0 renal, 96.9%; in the experiment with COLO 205 colon, 91.2%; in the experiment on DU-145 prostate, 92.8%; in the experiment with K-562 leukemia, 89%. The growth was 91.4% in the experiment on MALME-3M melanoma; 98.2% with MDA-MB-231 breast; 97.6% in the experiment with RXF 393 renal; 96.9% with SF-268 CNS; 98% in the experiment on SF-295 CNS; 102% with SF-539 CNS. The growth in the experiment on UACC-257 melanoma is 95.6%; with M14 melanoma it was 94.1%.

As for `Cc1cc(C)cc(OCC(=O)O)c1`, the growth was 97% with NCI-H23 lung; 91.4% in the experiment on NCI-H226 lung; 95.9% in the experiment with NCI-H322M lung; 95.5% in the experiment on HOP-62 NSCLC; 110% in the experiment with NCI-H460 lung; 109% with HOP-92 NSCLC. Also, the growth is 93.7% with NCI-H522 lung; 104% with A549/ATCC NSCLC; 98.2% in the experiment with 786-0 renal; 119% in the experiment with COLO 205 colon; 111% with DU-145 prostate; 93.3% with K-562 leukemia. The growth in the experiment with MALME-3M melanoma was 92.3%; in the experiment with MDA-MB-231 breast, 106%; with RXF 393 renal it was 135%; in the experiment with SF-268 CNS, 114%; with SF-295 CNS, 96.5%; in the experiment with SF-539 CNS, 96.2%. Besides, the growth was 100% with UACC-257 melanoma and 102% in the experiment with M14 melanoma.

With `NC(=S)N/N=C/c1ccc(Cl)cc1`, the growth in the experiment on NCI-H23 lung was 98.1%; with NCI-H226 lung, 97.5%; in the experiment on NCI-H322M lung it was 104%; with HOP-62 NSCLC it was 113%; in the experiment with NCI-H460 lung, 106%; in the experiment with HOP-92 NSCLC, 91%. Besides, the growth was 87.8% in the experiment with NCI-H522 lung; 106% with A549/ATCC NSCLC; 104% in the experiment with 786-0 renal; 131% with COLO 205 colon; 120% with DU-145 prostate; 92.8% in the experiment on K-562 leukemia. The growth in the experiment with MALME-3M melanoma is 109%; with MDA-MB-231 breast, 111%; with RXF 393 renal, 97.4%; with SF-268 CNS it was 109%; with SF-295 CNS, 97.4%; with SF-539 CNS, 106%. The growth was 91.7% in the experiment with UACC-257 melanoma and 108% in the experiment with M14 melanoma.

With `CCN(CC)CCN1CNC(=S)NC1`, the growth in the experiment with NCI-H23 lung is 99.2%; in the experiment with NCI-H226 lung, -70.2% (active); in the experiment with NCI-H322M lung, 108%; in the experiment with HOP-62 NSCLC, 98.8%; with NCI-H460 lung it was 114%; in the experiment on HOP-92 NSCLC, 96.5%. Moreover, the growth with NCI-H522 lung is 94.6%; in the experiment on A549/ATCC NSCLC it was 106%; with 786-0 renal it was 101%; in the experiment on COLO 205 colon, 106%; in the experiment on DU-145 prostate it was 106%; in the experiment on K-562 leukemia, 102%. For the same compound, the growth in the experiment with MALME-3M melanoma was 103%; with MDA-MB-231 breast, 114%; in the experiment on RXF 393 renal, 114%; in the experiment on SF-268 CNS it was 102%; with SF-295 CNS, 102%; with SF-539 CNS it was 103%. Moreover, the figures for the growth with UACC-257 melanoma and in the experiment on M14 melanoma were 111% and 102%, respectively.

Take `CCCCCCCCCCCCCCCCCC(=O)NCCNC(=O)CCCCCCCCCCCCCCCCC`: the growth with NCI-H23 lung is 95.2%; in the experiment with NCI-H226 lung, 107%; in the experiment with NCI-H322M lung it was 72.4%; with HOP-62 NSCLC, 89.8%; in the experiment on NCI-H460 lung, 98.8%; in the experiment on HOP-92 NSCLC, 37.4%. The growth was 98.7% with NCI-H522 lung; 94.5% in the experiment with A549/ATCC NSCLC; 91.9% with 786-0 renal; 84.5% in the experiment on COLO 205 colon; 97.5% with DU-145 prostate; 57.4% in the experiment on K-562 leukemia. Moreover, the growth with MALME-3M melanoma was 93.5%; in the experiment on MDA-MB-231 breast, 75.3%; in the experiment on RXF 393 renal, 109%; with SF-268 CNS, 89.3%; in the experiment on SF-295 CNS, 100%; with SF-539 CNS, 96.9%. For the same compound, the growth was 105% in the experiment with UACC-257 melanoma and 95.6% with M14 melanoma.

Regarding `CC(=O)NC(CCc1ccc(Cl)c(Cl)c1)c1cccc(O)c(=O)c1` (stereo not given), the growth with NCI-H23 lung was 21.8%; in the experiment with NCI-H226 lung, -13.8% (active); in the experiment on NCI-H322M lung, 5% (active); in the experiment on HOP-62 NSCLC, 10.3%; in the experiment with NCI-H460 lung, 3.68% (active); in the experiment with HOP-92 NSCLC it was 4.89% (active). The growth in the experiment with NCI-H522 lung is 15.7%; with A549/ATCC NSCLC it was 8.58% (active); in the experiment with 786-0 renal, 10.2%; in the experiment with COLO 205 colon it was 16.7%; with DU-145 prostate it was 16.6%; with K-562 leukemia, 11.2%. Also, the growth with MALME-3M melanoma was -17.9% (active); in the experiment on MDA-MB-231 breast it was 28.3%; in the experiment with RXF 393 renal, 18.6%; with SF-268 CNS, 8.61% (active); in the experiment with SF-295 CNS, -22.2% (active); in the experiment on SF-539 CNS, 2.57% (active). Besides, the values for the growth with UACC-257 melanoma and in the experiment with M14 melanoma were -11% (active) and -44.2% (active), respectively.

Regarding `CCC(C)c1c(N)n(S(=O)(=O)c2ccc(C)cc2)oc1=O` (stereo not given), the growth was 108% in the experiment on NCI-H23 lung; 111% in the experiment on NCI-H226 lung; 123% in the experiment on NCI-H322M lung; 112% in the experiment with HOP-62 NSCLC; 105% with NCI-H460 lung; 105% with HOP-92 NSCLC. The growth with NCI-H522 lung was 90.1%; in the experiment with A549/ATCC NSCLC it was 108%; with 786-0 renal, 119%; in the experiment on COLO 205 colon it was 124%; in the experiment with DU-145 prostate, 115%; in the experiment on K-562 leukemia, 130%. For the same compound, the growth with MALME-3M melanoma is 135%; in the experiment on MDA-MB-231 breast, 108%; with RXF 393 renal it was 125%; in the experiment with SF-268 CNS, 109%; with SF-295 CNS, 104%; in the experiment with SF-539 CNS, 96.6%. In addition, the growth with UACC-257 melanoma is 90.6%; with M14 melanoma it was 105%.
